# Reference: PubChem BioAssay AID504832 (National Center for Advancing Translational Sciences (NCATS), 2011)
# The campaign covered roughly 310,000 compounds. About 18,000 (5.8%) were called active. Not shown: some 22% with an inconclusive outcome. Shown is part of a subset that was picked to be rich in actives. Unmarked numbers belong to inactive results. The call rests on the fitted dose curve; in most records, active means well fitted inhibition curve with a large enough effect; inconclusive means small, poorly fitted or top-dose-only effect, or another doubt; inactive means no such curve, though single readings can be large or run the other way.
# Test: Primary qHTS for delayed death inhibitors of the malarial parasite plastid, 48 hour incubation
# Conditions: P. falciparum luciferase growth in erythrocytes; series mostly up to 28.7 µM; activity change, negative = inhibition: at the top concentration
# Procedure, shortened: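 Luminescence readout; reporter = integrated firefly luciferase in P. falciparum. RBC culture at 2% hematocrit, 0.1% parasitemia final, 37 C/5% CO2; decreased signal taken as growth inhibition.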
# On the % scale 0 is the no-effect control and ±100 the full control effect; potency means the concentration at half of the fitted maximal effect.
Compound,"activity change, negative = inhibition",Potency
CCOc1cc2[nH]c(=O)n(Cc3ccc(C(=O)NCCCN4CCCC4=O)cc3)c(=O)c2cc1OCC,-6.67%,
CN(Cc1ccccc1)c1nc2c(c(=O)[nH]c(=O)n2C)n1CCSc1nc2ccccc2[nH]1,,8.28 µM (active)
O=C(CCc1ccccc1)NCc1cccnc1,1.54%,
O=C(OCC(=O)N1CCN(C(=O)c2ccco2)CC1)c1cccc(O)c1,-3.72%,
CC(C)(C)NC(=O)C(c1ccc(Cl)cc1)N(CCO)C(=O)c1snc(C(N)=O)c1N (stereo not given),,6.57 µM (active)
CC(C)(C)NC(=O)NCc1ccco1,13.8%,
CCOC(=O)c1sc2nc(CSc3ccccc3)[nH]c(=O)c2c1C,33.8%,
Cc1cccn2c(=O)c3cc(C(=O)NCCN4CCOCC4)c(=N)n(Cc4cccnc4)c3nc12,-6.49%,
O=C(CNC(=O)c1ccccc1Br)NNC(=O)c1cccs1,0%,
O=C(CN1CCCCC1)NC(=O)Nc1ccccc1F,-1.84%,
Cc1cc(C)nc(-n2nc(C)cc2NC(=O)c2ccc(F)cc2F)n1,,10.4 µM (active)
COC(=O)c1ccc(Nc2ncnc3sccc23)cc1,19.8%,
Cc1ccc(-c2c[n+](CC(=O)Nc3ccccc3)c3n2CCC3)cc1,,7.38 µM (active)
CC(=O)Nc1ccc(S(=O)(=O)N(C)c2nc3ccccc3nc2Cl)cc1,-27%,
COc1ccc(C(=O)NC(=S)Nc2ccc(N3CCCC3)cc2)cc1OC,2.93%,
O=C(Cc1ccc(Cl)c(Cl)c1)Nc1ccc(SC(F)F)cc1,-93.2%,
COC(=O)c1c(NC(=O)c2ccccc2F)sc2c1C(C(=O)OC)CC2 (stereo not given),12.9%,
CN(CC(=O)Nc1ccc(OC(F)(F)F)cc1)C(=O)C1CCC1,-18.1%,
Cc1nnc(N/N=C/c2ccccn2)[nH]c1=O,,2.33 µM (active)
CC1(C)c2[nH]c3ccccc3c2C[C@H]2C(=O)N(N)CC(=O)N21,34.8%,
CC(=O)c1ccc(Cc2ncc(C(F)(F)F)cc2Cl)s1,,13.1 µM (active)
CC1CCCCC1NC(=O)c1cc(=O)[nH]c2ccccc12 (stereo not given),34.6%,

Compound,"activity change, negative = inhibition",Potency
CCOC(=O)c1cc2c(n(-c3ccc(C)cc3)c1=O)CCCC2=O,-0.459%,
COc1ccc(C(C)NC(=O)C2CCCC2)cc1 (stereo not given),3.5%,
Cc1ccccc1C(=O)N1CCC(C(=O)Nc2ccc(S(=O)(=O)N(C)C(C)C)cc2)CC1,,9.28 µM (active)
CC(=O)NCCC(=O)Nc1cc(S(=O)(=O)N2CCCCC2)ccc1Oc1cccc(C)c1,28%,
Cc1cc(NC(=O)COc2ccc([N+](=O)[O-])cc2)no1,-10.4%,
COc1cc(NC(=O)c2cccs2)ccc1NC(=O)c1ccccc1Cl,-28.4%,
Cc1nn(-c2ccccc2)c(C)c1C(=O)OCC(=O)NC(=O)NC1CCCCC1,1.1%,
COCCn1c(SCc2nc3cc(OC)c(OC)cc3c(=O)[nH]2)nnc1-c1ccncc1,1.35%,
CCNC(=S)Nc1ccc(OC(F)(F)F)cc1,9.67%,
NC(=O)c1c(NC(=O)c2ccccc2)sc2c1CCCC2,225%,
Cc1cn([C@H]2CC(F)[C@@H](CO)O2)c(=O)[nH]c1=O (stereo not given in full),0.676%,
CC[C@@H]1Cc2cc(O)ccc2C2=C1c1ccc(O)cc1C[C@H]2CC,,11.7 µM (active)
Cc1cccn2c(=O)c(/C=C3\SC(=S)N(CC(C)C)C3=O)c(NCCCOC(C)C)nc12,4.14%,
Clc1ccc(CN2CCCCCC2)cc1Cl,6.3%,
CCN(CC)S(=O)(=O)c1ccc(N2CC(C(=O)NCc3cccnc3)CC2=O)cc1 (stereo not given),-16.4%,
CCOC(=O)Cc1csc(NC(=O)CSc2ccc(Br)cc2)n1,,10.4 µM (active)
NC(=O)C1CCN(C(=O)COc2ccc3c4c(c(=O)oc3c2)CCC4)CC1,-3.55%,
COc1ccc(S(=O)(=O)NC(C)C(=O)NCc2ccncc2)cc1Cl (stereo not given),0.828%,
O=C(Nn1cc(C(=O)N2CCN(c3ccccc3F)CC2)c2ccccc2c1=O)c1cnccn1,,10.4 µM (active)
Cc1ccc(NC(=O)C2CC(=O)N(c3ccc4c(c3)OCCO4)C2)cc1S(=O)(=O)N1CCCCCC1 (stereo not given),,11.7 µM (active)
Cc1csc(NC(=O)C2CCN(S(=O)(=O)c3ccccc3)CC2)n1,-7.04%,
O=C(COC(=O)Cc1ccccc1F)NNC(=O)c1ccc(Cl)cc1,37.3%,

Compound,"activity change, negative = inhibition",Potency
CCC(=O)c1ccc(OCC(=O)OCC(=O)NC2CCCCCC2)cc1,-18.2%,
O=C(Nc1ccccc1C(=O)N1CCCCC1)c1ccco1,19.7%,
CCC(C)(C)n1nnnc1C(c1ccc(OC)c(OC)c1)N1CCN(C(=O)c2ccco2)CC1 (stereo not given),-16.9%,
CCN(CC(=O)Nc1ccc(NC(C)=O)cc1)C(=O)CSC(=S)N1CCCC1,-12.7%,
CN(CC(=O)NCCc1ccc(F)cc1)CC(=O)Nc1ccc(F)c(F)c1F,-3.85%,
O=C(Cc1c(O)c2ccccc2[nH]c1=O)NCc1ccccc1,10%,
Cc1ccccc1NC(=O)C(C)OC(=O)CCC(=O)N(CC(C)C)c1c(N)n(CC(C)C)c(=O)[nH]c1=O (stereo not given),-7.74%,
COc1ccc(CCNS(=O)(=O)c2cc3c(cc2C)NC(=O)CO3)cc1OC,0.0646%,
Cc1cc(C)n(-c2ccc(NC(=O)C3CCCCN3C(=O)c3cccs3)cc2)n1 (stereo not given),34%,
O=C(NCc1ccc(F)cc1)C1CCN(C(=O)Nc2ccc(F)cc2)CC1,0.721%,
N#Cc1ccc(C2N=C(c3ccccc3)NO2)cc1 (stereo not given),270%,
CC(C)NC(=O)N1CCN(c2ccncc2S(=O)(=O)N2CCCCC2)CC1,-10.9%,
Cc1ccc(N2C(=O)C(Cc3ccccc3)NC2=S)cc1 (stereo not given),-18.5%,
COc1ccc(N2CC(C(=O)N[C@@H](C)C(=O)N3CCCCC3)CC2=O)cc1 (stereo not given in full),-10.3%,
CCN(CC)CCNC(=O)c1ccc(NC(=O)c2cc(-c3ccncc3)nc3ccccc23)cc1,,0.828 µM (active)
Cc1ccc(C(=O)NC23CC4CC(CC(C4)C2)C3)c(Cl)c1,2.76%,
Cc1ccc(-c2nn(-c3ccc(F)cc3)cc2C(=O)NCC(c2cccs2)N2CCOCC2)cc1 (stereo not given),,10.4 µM (active)
O=C(NCCc1ccccn1)c1nc(Cn2cc([N+](=O)[O-])cn2)no1,30.2%,
CN(CCc1ccccn1)C(=O)c1ccc(OC2CCN(Cc3ccccn3)CC2)cc1,0.5%,
CC1(C)CC(=O)CC2(C1)NCC(c1ccccc1Cl)c1c2[nH]c2ccccc12 (stereo not given),,10.4 µM (active)
COc1ccc(CC(=O)N/N=C(\C)c2ccccn2)cc1,,3.29 µM (active)
